Assay outcomes (PubChem BioAssay)
The list is not random: actives were taken first. Their share in the collection is about 2.8%.
SENP8 block-1 = SENP8 protease inhibitors, primary screen, biochemical, luminescence. inhibition, % at 10 µM. AID 2540, 2010. purified SENP8, Z-RLRGG-aminoluciferin cleavage. Sentrin-specific protease 8 (Homo sapiens), Q96LD8. 330,000 compounds, 1.2% hits; in the data active = inhibition above about 50%
HSP90 refold inh = HSP90 inhibitors, primary screen, cell lysate, luminescence. 290,000 compounds, 0.91% hits. Rabbit reticulocyte lysate, luciferase refolding luminescence, 3 h. AID 1789, 2009. inhibition, % at 5.6 µM;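 active = inhibition above the screen-wide mean plus 3 SD, computed separately per campaign, cut at about 16% in these data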;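 note: 0% = DMSO wells and 100% = 60 µM geldanamycin wells; inhibitors lower the luminescence because luciferase stays unfolded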
SENP7 block = SENP7 protease inhibitors, primary screen, biochemical, luminescence, uHTS; 330,000 compounds, 1.5% hits; inhibition, % at 5 µM; recombinant SENP7, Z-RLRGG-aminoluciferin luminescence, 40 min; Sentrin-specific protease 7 (Homo sapiens), Q9BQF6; AID 434973, 2010;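 active = inhibition above about 50% at the single test dose, limit read from the data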;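 note: plate controls were DMSO with enzyme for no effect and no enzyme buffer wells for full effect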
Target sequence (Q9BQF6 706-1050 limits assumed): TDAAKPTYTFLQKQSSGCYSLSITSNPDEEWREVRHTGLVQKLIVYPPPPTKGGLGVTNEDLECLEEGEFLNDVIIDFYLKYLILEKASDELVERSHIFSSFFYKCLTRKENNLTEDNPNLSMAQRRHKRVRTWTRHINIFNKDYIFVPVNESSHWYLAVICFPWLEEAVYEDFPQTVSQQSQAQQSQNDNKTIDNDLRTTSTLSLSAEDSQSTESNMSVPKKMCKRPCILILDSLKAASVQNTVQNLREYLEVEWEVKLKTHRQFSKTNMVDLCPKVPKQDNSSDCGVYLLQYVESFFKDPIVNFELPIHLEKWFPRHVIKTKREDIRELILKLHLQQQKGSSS
SENP8 block-2 = human SENP8 protease inhibitors, primary screen, biochemical, fluorescence, Nedd8 protein substrate, uHTS; inhibition, % at 20 µM; AID 602440, 2012; Sentrin-specific protease 8 (Homo sapiens), Q96LD8; 360,000 compounds, 0.64% hits; recombinant SENP8; in the data active = inhibition mostly above about 40%, no sharp cut-off; inactive = mostly below about 27%
SENP6 inh = SENP6 protease inhibitors, primary screen, biochemical, luminescence, uHTS; Sentrin-specific protease 6 (Homo sapiens), Q9GZR1; Recombinant SENP6 catalytic domain, aminoluciferin luminescence; inhibition, % at 10 µM; 330,000 compounds, 1.8% hits; AID 2599, 2010;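 active = inhibition above about 50% at the single tested dose, limit read from the data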;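 note: plate controls were DMSO wells with enzyme for no effect and DMSO wells lacking enzyme for full effect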
Platelet DG rel = inhibitors of platelet dense granule secretion, primary screen, cell-based, MLPCN, human platelets; inhibition, %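 (compounds screened at 7.5 µM in platelet-rich plasma)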; human platelet-rich plasma, SFLLRN dense granule ATP release, luminescence; 300,000 compounds, 0.22% hits;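 active = mean replicate score, as percent of positive control, at or above 50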
SENP8 confirm = SENP8 protease inhibitors, retest, confirmation, biochemical, luminescence, single concentration. shares compounds with SENP7 block. Recombinant SENP8, Z-RLRGG-aminoluciferin luminescence, 60 min. inhibition, % at 12.5 µM. 6,200 compounds, 40% hits;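 active = mean inhibition across replicates above about 50%, limit read from the data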
SENP6 confirm = SENP6 protease inhibitors, confirmation, biochemical, luminescence, single concentration. shares compounds with SENP7 block. recombinant SENP6, Z-RLRGG-aminoluciferin luminescence. inhibition, % at 12.5 µM. 6,200 compounds, 58% hits
SENP7 confirm = SENP7 protease inhibitors, retest, confirmation, biochemical, luminescence, single concentration | shares compounds with SENP7 block | recombinant SENP7, Z-RLRGG-aminoluciferin luminescence, 40 min | inhibition, % at 12.5 µM | 6,200 compounds, 69% hits | AID 488917, 2010
Casp3 select = caspase-3 protease inhibitors, confirmation, selectivity assay for SENP inhibitor project, biochemical, single concentration. purified caspase-3, Z-DEVD-aminoluciferin luminescence, 60 min. inhibition, % at 12.5 µM. shares compounds with SENP7 block. 6,200 compounds, 60% hits. AID 488918, 2010;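 active = mean inhibition above about 50%, limit read from the data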;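 note: plate controls were enzyme with DMSO for no effect and wells without caspase-3 for full effect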
Target sequence (P42574 28-227 limits assumed): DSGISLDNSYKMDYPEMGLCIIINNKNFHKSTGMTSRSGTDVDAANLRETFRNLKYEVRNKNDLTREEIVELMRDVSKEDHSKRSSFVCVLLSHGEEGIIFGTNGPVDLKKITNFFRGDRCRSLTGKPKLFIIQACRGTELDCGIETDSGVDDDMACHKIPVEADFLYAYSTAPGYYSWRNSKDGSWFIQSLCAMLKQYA
SENP luc ctr = interferes with luciferase luminescence in SENP counter-screen | shares compounds with SENP7 block | 6,200 compounds, 39% hits | inhibition, % at 12.5 µM | Pre-incubated SENP8/Z-RLRGG-aminoluciferin, luciferase luminescence interference;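 active = mean inhibition above about 50% when retested at one dose, limit read from the data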;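 note: plate controls were DMSO wells with completed reaction for no effect and substrate without enzyme for full effect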
Starred values were filed as active, the others as inactive; / = no result given.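 Rule for the calls, unless noted: active = mean inhibition above about 50% in the one-dose retest (limit read from the data); inactive = the rest.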

SMILES	SENP8 block-1	HSP90 refold inh	SENP7 block	SENP8 block-2	SENP6 inh	Platelet DG rel	SENP8 confirm	SENP6 confirm	SENP7 confirm	Casp3 select	SENP luc ctr
CCC(=O)Oc1ccc(NC(=O)c2ccco2)cc1	-16.5	0.7	5.9	11.4	-26.7	13.5	/	/	/	/	/
O=C(c1ccco1)N1CCN(c2ccc([N+](=O)[O-])cc2F)CC1	0.1	-0.6	-4.5	15.9	-17.2	-48.0	/	/	/	/	/
CCCc1[nH]n(-c2nc3ccccc3s2)c(=O)c1C=NCCN1CCOCC1	34.2	-3.2	36.0	23.4	50.8*	-0.6	55.6*	39.6	51.5*	60.5*	54.8*
C=CCNC(=O)c1ccc2c3n(nc2c1)-c1ccc(Cl)cc1CO3	19.2	/	6.0	-83.6	31.1	0.2	/	/	/	/	/
COC(=O)CNC(c1ccccc1)c1cc(Br)ccc1N (stereo not given)	2.7	5.9	3.0	20.7	-1.5	3.8	/	/	/	/	/
CC(=O)c1csc(Nc2ccccc2Cl)n1	13.8	-1.8	54.3*	12.7	41.6	-19.9	13.6	14.7	69.9*	63.1*	47.5
O=[N+]([O-])c1ccc(NN=Cc2cccc([N+](=O)[O-])c2)cc1	/	/	/	-8.0	/	/	/	/	/	/	/
O=C(/C=C/c1ccccc1[N+](=O)[O-])Nc1ccccc1	80.6*	2.3	87.0*	3.1	90.0*	21.5	83.2*	81.7*	94.2*	81.4*	81.2*
COc1ccc(C(C)(C)C)cc1NC(=O)COC(=O)CN1C(=O)NC2(CCCCC2C)C1=O (stereo not given)	-11.4	/	-9.8	13.6	-24.3	/	/	/	/	/	/
CC(NC(=O)CSc1nnnn1C1CC1)c1ccccc1Br (stereo not given)	-3.8	/	4.2	9.9	12.8	/	/	/	/	/	/
COc1ccc(/C=C2\Cc3ccccc3C2=O)cc1OC	/	0.5	/	-310.0	/	-0.3	/	/	/	/	/
COc1cccc(N=Cc2c(O)c3ccccc3oc2=O)c1	8.9	0.9	27.1	-311.3	62.3*	-3.7	17.7	22.3	75.9*	14.9	13.4
COc1ccc(-c2cc(C(=O)Nc3cccc(Cl)c3)no2)cc1	17.8	10.1	77.9*	8.5	14.9	-1.1	-20.6	-12.2	-3.6	11.3	-5.1
Oc1ccccc1/C=C/c1noc(-c2ccccc2O)n1	2.8	-5.0	51.8*	-121.7	-6.5	10.0	-5.1	0.6	79.0*	38.1	4.7
COc1cccc(NC(=O)c2ccccc2)c1	36.0	/	51.0*	13.4	47.3	/	48.1	44.5	77.2*	73.0*	51.2*
COc1ccc(N=Cc2sc(O)c3ccccc23)cc1	79.2*	2.9	69.8*	-2.8	61.5*	1.2	92.9*	92.2*	99.9*	73.2*	81.4*
O=C(OCc1c(-c2ccccc2)ncc2ccccc12)c1cccc(Br)c1	0.5	/	7.3	9.9	5.9	/	/	/	/	/	/
O=C1c2ccccc2C(=O)C1c1ccncc1	64.0*	14.7	57.8*	40.6*	80.5*	16.6	75.6*	71.1*	92.4*	91.0*	79.4*
CN(C)c1ccc(S(=O)(=O)N2CCCCC2)cc1NC(=O)C1=NN(c2ccccc2)C(=O)CC1	2.1	1.5	-0.6	20.5	5.0	-2.0	/	/	/	/	/
Cn1nc(C(F)(F)F)c2cc(C(=O)Nc3ccc(F)cc3)sc21	3.2	3.6	-1.6	19.3	-6.2	12.8	/	/	/	/	/
O=C(CSc1ncccc1C(=O)O)c1ccccc1	-15.8	0.6	-4.9	3.1	-12.8	6.7	/	/	/	/	/
CCOC(=O)c1cccc(NC(=O)c2ccc3c(c2)OCO3)c1	24.3	-1.7	44.6	14.2	59.8*	2.5	51.0*	46.9	74.4*	54.1*	37.8
CC(C)Cc1cc(C(=O)Nc2cccnc2)no1	31.5	8.3	52.3*	6.2	47.6	12.8	45.3	42.6	76.4*	79.1*	54.6*
Oc1ccc(F)cc1-c1cc(-c2ccc3c(c2)OCCO3)n[nH]1	84.4*	-4.0	75.5*	10.7	87.7*	6.4	87.5*	88.1*	100.1*	58.9*	56.7*
COc1cccc(C(=O)/C=C/Nc2ccc(S(=O)(=O)Nc3onc(C)c3C)cc2)c1	78.3*	-2.8	58.4*	-1.7	88.3*	-5.7	67.8*	66.9*	86.2*	68.5*	24.6
SMILES	SENP8 block-1	HSP90 refold inh	SENP7 block	SENP8 block-2	SENP6 inh	Platelet DG rel	SENP8 confirm	SENP6 confirm	SENP7 confirm	Casp3 select	SENP luc ctr
c1ccc(-c2ccc(-c3nc(-c4ccccn4)no3)cc2)cc1	96.8*	78.0*	98.1*	-31.5	98.2*	94.8*	-24.0	73.7*	80.7*	97.1*	17.1
COc1ccccc1C(=O)NC(=O)Nc1cccc(Cl)c1	81.6*	3.9	85.4*	20.5	79.4*	-0.7	43.7	36.3	40.3	42.5	29.6
COc1cc(N=Nc2ccccc2C(=O)O)ccc1O	-12.4	3.1	1.7	28.7	-5.5	12.8	/	/	/	/	/
CCN=C1NN=C(c2ccc(C)cc2)CS1	-6.9	0.3	2.3	13.8	-15.9	3.2	/	/	/	/	/
CC(C)NC(=O)c1ccc2c3n(nc2c1)-c1ccccc1CO3	78.1*	/	77.6*	-112.1	77.1*	49.1	88.1*	86.6*	97.6*	94.2*	81.1*
C[C@H](NC(=O)C1CCN(S(=O)(=O)c2ccccc2)CC1)C(=O)NCc1ccc(Cl)cc1Cl	-2.5	-4.5	6.2	7.3	2.1	1.9	/	/	/	/	/
O=C(O/N=C1/CCCc2occc21)c1ccc(F)cc1	83.3*	-0.5	88.4*	10.6	87.3*	4.0	36.6	87.9*	79.3*	65.8*	17.4
O=c1c2ccccc2ncn1Cc1cccc2ccccc12	-11.6	0.1	-7.1	1.5	-15.1	12.2	/	/	/	/	/
Brc1ccc(/C=N/Nc2ccc3ccccc3n2)cc1	62.3*	5.0	58.6*	-104.1	78.0*	-1.0	-4.8	-7.1	17.7	25.9	1.0
